Measurements as given in PMC12431657, “Discovery and mechanistic insights of dibenzoylmethane as a broad spectrum inhibitor of coronavirus” (PLOS Pathogens, 2025).
Counter-ions that a name gives are not always drawn. Like-named read-outs stand apart in the source and are kept apart here. The campaign covered roughly 3,300 compounds. About 95 (3%) showed an effect of 50% or more. This excerpt belongs to a sample that is enriched for strong results.

Test system: HCoV-229E
Parameters: species or system Huh-7; HTS, protection from HCoV-229E induced cell death, luminescent cell viability (CellCounting-Lite 2.0), inhibition rate
Details: 24 h post infection, 1 h compound pre-incubation, 10 µM, inhibitor

SMILES	229E Inhibition rate	229E Inhibition rate (229E Inhibition rate, 24 h)
O=c1ccc2cc(O)ccc2o1 [6-Hydroxycoumarin]	10.6%	
COc1ccc(-c2cc(=O)c3c(O)cc(O)cc3o2)cc1-c1c(O)cc(O)c2c(=O)cc(-c3ccc(O)cc3)oc12 [Bilobetin]	22.4%	
O=C1C=CCO1 [2(5H)-Furanone]	8.7%	
O=C(/C=C/c1ccccc1)c1ccccc1 [trans-Chalcone]		5.4%
COc1cc(/C=C/C=O)ccc1O [Coniferaldehyde]	38.5%	
C[C@H](O)[C@H](O)C1=Nc2c(nc(N)[nH]c2=O)NC1 [7,8-Dihydro-L-biopterin]	24.5%	
CC(C)=CCc1c2ccoc2c(O)c2oc(=O)ccc12 [Alloimperatorin]	0%	
CC1(C)CCC[C@]2(C)[C@@H](C=O)C(C=O)=CC[C@@H]12 [Polygodial]	16.5%	
C=C(C)[C@@H]1CC[C@]2(C)CC[C@]3(C)[C@H](CC[C@@H]4[C@@]5(C)CCC(=O)C(C)(C)[C@@H]5CC[C@]43C)[C@@H]12 [Lupenone]	9.9%	
CC1(C)CCC[C@]2(C)[C@H]3CCO[C@]3(C)CC[C@@H]12 [Ambroxide]	53.4%	
COc1cc([C@H]2OC[C@H]3[C@@H]2CO[C@@H]3c2ccc(O[C@@H]3O[C@H](CO)[C@@H](O)[C@H](O)[C@H]3O)c(OC)c2)ccc1O[C@@H]1O[C@H](CO)[C@@H](O)[C@H](O)[C@H]1O [Pinoresinol Diglucoside]	23.6%	
O=C(/C=C/c1ccc(O)c(O)c1)O[C@@H]1CC(C(=O)O)=C[C@@H](O)[C@H]1O [5-O-Caffeoylshikimic acid]	12%	
C=C(C)[C@H](CC=C(C)C)Cc1c(O)cc(OC)c2c1O[C@H](c1ccc(O)cc1OC)CC2=O [(2S)-2'-Methoxykurarinone]	62.1%	
CCOC(=O)/C=C/c1ccccc1 [Ethyl cinnamate]	4%	
N[C@@H](CCC(=O)O)C(=O)O [L-Glutamic acid (monosodium salt)]		12%
Cc1cc(O)cc2c1O[C@](C)(CCC[C@H](C)CCC[C@H](C)CCCC(C)C)CC2 [Delta-Tocopherol]	8.2%	
CCCCCCCCCCCCCCCCCCCCCCCC(=O)OC [Methyl tetracosanoate]	11.5%	
CCCCCCCCC[C@H](O)CC(=O)CCc1ccc(O)c(OC)c1 [10-Gingerol]	32.3%	
CC1(C)[C@@H](O[C@H]2O[C@H](C(=O)O)[C@@H](O)[C@H](O)[C@H]2O[C@@H]2O[C@H](C(=O)O)[C@@H](O)[C@H](O)[C@H]2O)CC[C@]2(C)[C@H]3C(=O)C=C4[C@@H]5C[C@@](C)(C(=O)O)CC[C@]5(C)CC[C@@]4(C)[C@]3(C)CC[C@@H]12 [Diammonium Glycyrrhizinate]		0%

SMILES	229E Inhibition rate	229E Inhibition rate (229E Inhibition rate, 24 h)
C[C@H](CC[C@@H](O)C(C)(C)O)[C@H]1CC[C@@]2(C)[C@@H]3CC=C4[C@@H](CC[C@H](O[C@@H]5O[C@H](CO[C@@H]6O[C@H](CO)[C@@H](O)[C@H](O)[C@H]6O)[C@@H](O)[C@H](O)[C@H]5O)C4(C)C)[C@]3(C)[C@H](O)C[C@]12C [Mogroside II-A2]	10%	
O=c1ccc2cc(O)c(O)cc2o1 [Esculetin]	35.1%	
Cc1cc(O[C@@H]2O[C@H](CO)[C@@H](O)[C@H](O)[C@H]2O)c2c(c1)C(=O)c1cccc(O)c1C2=O [Chrysophanein]	51.1%	
Nc1ncnc2c1ncn2[C@H]1C[C@H](O)[C@@H](CO)O1 [2'-Deoxyadenosine monohydrate]		8.6%
O=C(/C=C/c1ccc(O)c(O)c1)O[C@@H](C(=O)O)[C@@H](OC(=O)/C=C/c1ccc(O)c(O)c1)C(=O)O [Chicoric acid]		8%
C/C=C(/C)C(=O)O[C@@H]1[C@H](OC(=O)CC(C)C)c2c(ccc3ccc(=O)oc23)OC1(C)C [Praeruptorin C]	32.9%	
C[S@@+]([O-])CCCCN=C=S [(R)-sulforaphane]	54%	
CCc1ccc(O)cc1 [4-Ethylphenol]	20.1%	
O=C1CC(C(=O)O)c2c1oc(=O)c1cc(O)c(O)c(O)c21 (stereo not drawn) [Brevifolincarboxylic acid]	6.4%	
C/C=C(/C)C(=O)O[C@H]1[C@@H](OC(=O)CC(C)C)c2c(ccc3ccc(=O)oc23)OC1(C)C [Praeruptorin E]	43.4%	
CSCCC(NC(C)=O)C(=O)O (racemic) [N-Acetyl-DL-methionine]	32.7%	
COc1ccc2cc3[n+](cc2c1OC)CCc1cc2c(cc1-3)OCO2 [Berberine (chloride hydrate)]		34%
COc1ccc(/C=C/c2cc(OC)cc(=O)o2)cc1 [Yangonin]	44%	
c1cc2c(cc1O[C@H]1OC[C@H]3[C@@H]1CO[C@@H]3c1ccc3c(c1)OCO3)OCO2 [Sesamolin]	62.2%	
C=C(C)[C@H](CC=C(C)C)Cc1c(O)cc(O)c2c1O[C@H](c1ccccc1O)CC2=O [Kushenol A]	10.8%	
O=C1C[C@@](O)(C(=O)O)[C@@H](C(=O)O)O1 [(-)-Hydroxycitric acid lactone]	7.8%	
CCCCCCC[C@H](O)CC(=O)CCc1ccc(O)c(OC)c1 [8-Gingerol]	13.3%	
COc1cc(-c2[o+]c3cc(O)cc(O)c3cc2O)cc(O)c1O [Petunidin (chloride)]	13.2%	
C=C(C)[C@H](CC=C(C)C)Cc1c(O)cc(O)c2c1O[C@H](c1ccc(O)cc1O)CC2=O [sophoraflavanone G]	75.7%	

SMILES	229E Inhibition rate	229E Inhibition rate (229E Inhibition rate, 24 h)
O=C(/C=C/c1ccc(O)c(O)c1/C=C/c1ccc(O)c(O)c1)O[C@H](Cc1ccc(O)c(O)c1)C(=O)O [Salvianolic acid A]	17.8%	
CCCCCC(C)C(=O)O (stereo not drawn) [2-Methylheptanoic acid]	47.5%	
CO[C@@H]1[C@@H](OC)[C@H](C)[C@@](O)(CC(=O)O)O[C@H]1[C@H](C)[C@H]1O[C@@]2(CC[C@@](C)([C@H]3CC[C@@](C)([C@@H]4O[C@@H]([C@H]5O[C@](C)(O)[C@H](C)C[C@@H]5C)C[C@@H]4O[C@@H]4C[C@H](OC)[C@@H](OC)[C@H](C)O4)O3)O2)C[C@H](O)[C@H]1C [Maduramicin (ammonium)]	3.4%	
C[C@@H]1O[C@@H](O[C@H]2[C@H](Oc3cc(O)c4c(=O)cc(-c5ccc(O)cc5)oc4c3)O[C@H](CO[C@@H]3O[C@H](CO)[C@@H](O)[C@H](O)[C@H]3O)[C@@H](O)[C@@H]2O)[C@H](O)[C@H](O)[C@H]1O [Apigenin-7-O-(2G-rhamnosyl)gentiobioside]	22.2%	
CN1CCC=C(C(=O)O)C1 [Arecaidine]		7.9%
O=C(/C=C/c1ccc(O[C@@H]2O[C@H](CO)[C@@H](O)[C@H](O)[C@H]2O[C@@H]2OC[C@](O)(CO)[C@H]2O)cc1)c1ccc(O)cc1O [Isoliquiritin apioside]	63.8%	
C/C=C(/C)C(=O)O[C@@H]1c2c(ccc3ccc(=O)oc23)OC(C)(C)[C@@H]1OC(=O)/C(C)=C\C [(-)-Anomalin]	51.7%	
O=C(/C=C/c1ccc(O)c(O)c1)O[C@H]1[C@H](O)C[C@](O)(C(=O)O)C[C@H]1O [Cryptochlorogenic acid]	7.4%	
O=C1/C(=C/c2ccc(O)c(O)c2)COc2cc(O)ccc21 [Sappanone A]	15.6%	
CC(C)(O)[C@@H]1CC[C@](C)([C@H]2[C@@H](O)C[C@@]3(C)[C@@H]4C[C@H](O)[C@H]5C(C)(C)[C@@H](O[C@@H]6OC[C@@H](O)[C@H](O)[C@H]6O[C@@H]6O[C@H](CO)[C@@H](O)[C@H](O)[C@H]6O)CC[C@@]56C[C@@]46CC[C@]23C)O1 [Astragaloside III]	10.8%	
C=C1C(=O)[C@]23[C@H](O)[C@H]1CC[C@H]2[C@@]12CO[C@]3(O)[C@@H](O)[C@@H]1C(C)(C)CC[C@@H]2O [Oridonin]	0%	
CCCCCCCCCCC(=O)OC [Methyl undecanoate]	56.2%	
CC(=O)OC/C1=C\[C@H]2[C@@H](OC(=O)/C=C/c3ccccc3)[C@@H](C)C[C@]2(OC(C)=O)C(=O)/C(C)=C/[C@@H]2[C@H](CC1)C2(C)C [Euphorbia factor L7a]	90.9%	
O=C(O)c1ccc(O)c(O)c1O [2,3,4-Trihydroxybenzoic acid]	18%	
CCCCCCCCCCCCCCCCC(=O)OC [Methyl heptadecanoate]	20.9%	
C/C=C(/C)C(=O)O[C@H]1[C@@H](OC(C)=O)c2c(ccc3ccc(=O)oc23)OC1(C)C [Praeruptorin A]	19.1%	
CC1=C\[C@@H](O)CC(=O)Cc2nc(co2)C(=O)N2CCC=C2C(=O)O[C@H](C(C)C)[C@H](C)/C=C/C(=O)NC\C=C\1 [Virginiamycin M1]	36.6%	
CC(=O)OC[C@H]1O[C@@H](O[C@@H]2[C@@H](O)[C@H](O[C@@H]3[C@H](O)C(C)(C)C[C@H]4C5=CC[C@@H]6[C@@]7(C)CC[C@H](O[C@@H]8O[C@H](C(=O)O)[C@@H](O)[C@H](O)[C@H]8O[C@@H]8O[C@H](CO)[C@H](O)[C@H](O)[C@H]8O[C@@H]8O[C@H](CO)[C@@H](O)[C@H](O)[C@H]8O)[C@](C)(CO)[C@@H]7CC[C@@]6(C)[C@]5(C)CC[C@@]34C)OC[C@@H]2O)[C@H](OC(C)=O)[C@@H](OC(C)=O)[C@@H]1OC(C)=O [Soyasaponin Ab]	46.7%	
Nc1ncnc2c1ncn2[C@@H]1C[C@H](CO)[C@@H](O)[C@H]1O [Aristeromycin]	57.5%	
